This is one part of a sample in which hits are shown more often than they occur.
Giardia FBPA inh = inhibitors of Giardia lamblia fructose-1,6-bisphosphate aldolase | Potency, µM (doses to about 59.6 µM), for inactives: at the top dose activity, negative = inhibition, most hits filed as inhibitors | AID 2451 | 290,000 compounds, 0.71% hits | purified Giardia FBPA; further: potency means the concentration at half of the fitted maximal effect; on the % scale 0 is the no-effect control and ±100 the full control effect; nearly all actives have a fitted effect of over 55% in size
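Giardia FBPA (40 nM reagent) was preincubated 10 min at RT with compound (up to 57.5 uM final), then substrate plus GAPDH/TPI/NAD/arsenate coupling system with diaphorase/resazurin was added; resorufin fluorescence (525/598 nm) was read after 20 min.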
LmPK inhibitor = inhibitors of Leishmania mexicana pyruvate kinase; AID 1721; purified LmPK, Kinase-Glo ATP luminescence, 1 h; Potency, µM (titrated, usually from 57.5 µM), inactives show top-dose activity change, negative = inhibition, hits mostly inhibitors; 290,000 compounds, 0.37% hits; Q27686; further: potency means the concentration at half of the fitted maximal effect; on the % scale 0 is the no-effect control and ±100 the full control effect
Target sequence (Q27686 whole entry, looked up): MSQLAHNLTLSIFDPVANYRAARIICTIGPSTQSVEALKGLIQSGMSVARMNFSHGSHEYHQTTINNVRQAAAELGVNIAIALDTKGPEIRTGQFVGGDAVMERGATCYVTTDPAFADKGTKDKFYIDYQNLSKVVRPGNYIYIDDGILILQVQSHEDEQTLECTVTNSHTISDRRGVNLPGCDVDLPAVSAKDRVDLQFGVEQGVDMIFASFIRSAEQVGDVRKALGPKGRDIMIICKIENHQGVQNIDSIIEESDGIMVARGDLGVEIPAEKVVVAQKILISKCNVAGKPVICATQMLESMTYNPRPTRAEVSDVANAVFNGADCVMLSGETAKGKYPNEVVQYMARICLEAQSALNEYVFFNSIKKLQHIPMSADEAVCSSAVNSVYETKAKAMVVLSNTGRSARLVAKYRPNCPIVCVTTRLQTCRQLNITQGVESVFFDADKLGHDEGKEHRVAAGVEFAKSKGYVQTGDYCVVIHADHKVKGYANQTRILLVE
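Purified LmPK (0.1 nM) converted ADP (0.1 mM) to ATP with PEP (0.5 mM) in imidazole buffer pH 7.2 with KCl and MgCl2, 1 h at room temperature. ATP was read by Kinase-Glo luminescence; data normalized to uninhibited and no-enzyme controls.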
Tb PYK inh = T. brucei pyruvate kinase inhibition. 410,000 compounds, 0.12% hits. Potency, µM (titrated, usually from 76.8 µM), without a hit: top-dose activity, negative = inhibition, usual class: inhibitors. TbPYK enzyme, Kinase-Glo Plus ATP luminescence, 45 min. AID 624173. Q57TT1; further: potency means the concentration at half of the fitted maximal effect; on the % scale 0 is the no-effect control and ±100 the full control effect; nearly all actives have a fitted effect of over 50% in size
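T. brucei PYK with substrate was exposed to pin-transferred compounds across a concentration series, then started with 130 uM ADP (final). After 45 min at room temperature, Kinase-Glo Plus luminescence was read, normalized and curve-fitted.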
Shiga toxin inh = Shiga toxin inhibition; AID 2315; Vero cells, Shiga toxin protein synthesis inhibition reporter; inhibition, % at 38.7 µM; 290,000 compounds, 9.2% hits; in the data active means inhibition mostly above about 28%, no sharp cut-off; inactive means mostly below about 43%; further: 0% is about no effect
Sm TGR block = blocks Schistosoma mansoni thioredoxin glutathione reductase. 360,000 compounds, 3% hits. purified TGR, DTNB reduction, TNB absorbance 405 nm. Q962Y6. Potency, µM (top dose mostly 114 µM), inactives show at the top dose activity change, negative = inhibition, most hits filed as inhibitors. AID 485364; further: potency means the concentration at half of the fitted maximal effect; on the % scale 0 is the no-effect control and ±100 the full control effect; nearly all actives have a fitted effect of over 60% in size
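TGR 20 nM + NADPH 100 uM (dispensed conc.), cpd preinc 15 min RT; start with NADPH (500 uM addition) then DTNB (15 mM addition). Kinetic TNB absorbance, 405 nm filter. Four-parameter Hill fit across titration.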
Cycloheximide cs = counter-screen for Shiga toxin inhibitors: cycloheximide protein synthesis inhibition | max response, % | cell reporter, cycloheximide protein synthesis inhibition counterscreen | AID 2314 | 300,000 compounds, 12% hits; in the data active means max response mostly above about 13%, no sharp cut-off; inactive means mostly below about 14%; further: read at 38.3 µM for the half of the compounds with a filed dose; 0% is about no effect
Numbers without * were called inactive; ? = inconclusive; . = not tested or not shown; + = active, no number; ! = repeats disagree; [ ] = remark or other dose. Unless noted, the call rests on the fitted dose curve; in most records, active means well fitted curve in the direction sought with a large enough effect; inconclusive means small, poorly fitted or top-dose-only effect, or another doubt; inactive means no such curve, though single readings can be large; an effect the other way counts as inactive or inconclusive.

SMILES	Giardia FBPA inh	LmPK inhibitor	Tb PYK inh	Shiga toxin inh	Sm TGR block	Cycloheximide cs
CCc1cccc(CC)c1NC(=O)CN(C)S(=O)(=O)c1ccc2c(c1)n(C)c(=O)c(=O)n2C	.	.	-8%	.	-1%	.
Cc1cccc(C(=O)Nc2ccccc2C(=O)OCc2cc(=O)n3nc(C4CC4)sc3n2)c1	.	.	-4%	.	-2%	.
O=C(c1ccc(S(=O)(=O)Cc2ccccc2Cl)c([N+](=O)[O-])c1)N1CCOCC1	-2%	0%	2%	-4	11µM*	-2
N#CC1=C(N)Oc2cc3ccccc3cc2C1c1cccs1 (configuration not stated)	-23%	4%	4%	-8	-30%	-4
O=C(CCn1cccn1)NCc1ccc(Cl)cc1	.	.	-2%	.	-3%	.
COc1ccc2c(c1)OC1=C(C(=O)CCC1)C2C1=C(O)CCCC1=O (configuration not stated)	-2%	0%	-16%	-5	18µM*	-4
O=C(Nc1ccc2c(c1)CCC2)C1CCCO1 (configuration not stated)	-3%	-3%	-8%	53*	-8%	39*
O=C(Nc1ccc(Cl)cc1)Nc1ccccc1C(=O)NCc1ccco1	1%	-14%	-2%	58*	3%	56*
CCCCOc1ccc(-c2ncc(Cl)cn2)cc1	8%	-3%	8%	35*	-1%	17*
Cc1ccc(OCCCn2c(CO)nc3ccccc32)cc1	0%	-1%	-6%	67*	1%	18*
O=C(/C=C/c1c(F)cccc1Cl)c1ccc(O)cc1	5%	-11%	-9%	58*	40µM*	24*
CCN=c1scc(-c2ccccc2)n1/N=C/c1ccccn1	3%	-7%	-6%	78*	4%	41*
O=C(O)c1cc(N/N=C/c2cccc3ccccc23)ccc1Cl	-14%	0%	0%	114*	-20%	103*
COc1cc(/C=C2\C(=O)NC(=O)N(c3ccccc3)C2=O)cc(OC)c1OC	-8%	2%	?	36	?	1
CN(C)S(=O)(=O)N1CCC(Oc2ccc(C(=O)NCCc3cscn3)cc2)CC1	.	-1%	4%	-5	-2%	-2
Cc1cccc(-c2nc(CS(=O)CC(=O)NC3CCCCC3)c(C)o2)c1 (configuration not stated)	9%	-3%	-7%	-4	56µM*	-4
O=C(CN1CCCCC1)Nc1ccc(N2CCCCCC2)cc1	?	-10%	-2%	44	3%[57.1 µM]	17*
CCC(=O)n1nc(-c2cccnc2)nc1NCc1ccccc1	6%	1%	2%	9	13%	2
Cc1nnc(SCC2=C(C(=O)O)N3C(=O)C(NC(=O)Cn4nc(C(F)F)c(Cl)c4C)C3SC2)s1 (configuration not stated)	4µM*	-1%	-15%	1	13µM*	4
COc1ccc(CN2CCN(CCc3ccccc3)C(CCO)C2)c(O)c1 (configuration not stated)	1%	0%	4%	-8	45µM*	-2
CCN(C(=O)CSc1n[nH]c(N)n1)c1cccc2ccccc12	.	.	9%	.	.	.
Cc1cnc(NC(=O)C2CCC(C(C)(C)C)CC2)s1 (configuration not stated)	4%	12%	-4%	33	-2%	20*
Cc1ccc(C(=O)Cn2nnc(-c3ccccc3)n2)cc1	0%	3%	7%	82*	?	21
CN1CCC(C)(C(=O)Nc2ccc3c(c2)OCCO3)C1 (configuration not stated)	.	.	2%	.	.	.
CC(C)Cn1c(-c2ccccc2F)n[nH]c1=S	-8%	-7%	?	-6	8%	-3
SMILES	Giardia FBPA inh	LmPK inhibitor	Tb PYK inh	Shiga toxin inh	Sm TGR block	Cycloheximide cs
COc1ccccc1NC(=S)NC(=O)CCc1ccccc1	.	-3%	-1%	10	4.5µM*	11
CCc1ccc(CC(=S)N2CCOCC2)cc1	5%	4%	-4%	62*	-1%	26*
Cc1ccc(-c2sc(-c3ccccc3)nc2CC(=O)Nc2ccccc2F)cc1	0%	0%	6%	-5	5%	0
CC/C(=N\NS(C)(=O)=O)c1ccccc1	-1%	-5%	7%	-5	-14%	-6
CCOc1ccc(NC(=O)c2cc(C)nc3c2c(C)nn3-c2ccc(C)cc2)cc1	.	.	1%	.	15%	.
COc1ccc(Nc2nc3ccccc3s2)cc1	-14%	-1%	-5%	71	.	50*
COc1ccc(-c2nc3scc(CCNC(=O)c4cc(OC)cc(OC)c4)n3n2)cc1	.	.	-2%	.	-1%	.
CCn1cc(SCC(=O)NCC2CCCO2)c2ccccc21 (configuration not stated)	6%	-1%	-10%	3	-10%	6.6*
COCCN(CCOC)S(=O)(=O)c1ccc(C(=O)Nc2sc3c(c2C(N)=O)CCCCC3)cc1	4%	5%	2%	63*	2%	33*
CCOC(=O)C1CCCN(c2c(N3CCN(C)CC3)c(=O)c2=O)C1 (configuration not stated)	2%	12%	-5%	-16	5.6µM*	10
C=CCn1c(=O)c2ccccc2n2c(SCC(=O)O)nnc12	-20%	5%	6%	-13	14%	-8
O=c1c2ccccc2nc(Cc2ccccc2)n1-c1ccccc1	3%	-5%	1%	18	-19%	19*
COC(=O)c1cc(NC(=O)c2c(-c3ccccc3)noc2C)ccc1N1CCOCC1	.	-5%	-7%	15	-3%	-2
CC(C)CC1c2[nH]c3ccccc3c2CCN1C(=O)CCC(=O)N(C)C (configuration not stated)	-12%	1%	0%	44*	-21%	18
COc1cccc(C(=O)NC2=NCCS2)c1OC	-1%	-4%	-4%	63*	2%	31*
O=C(COC(=O)c1ccc2c(c1)OCCO2)NCCC1=CCCCC1	7%	3%	6%	100*	-15%	23*
CC(=O)NC(c1ccccc1)c1nc(-c2cccc(F)c2)cs1 (configuration not stated)	.	.	0%	.	.	.
O=C(c1cccs1)c1cn(CCOc2ccccc2Cl)c2ccccc12	.	.	-2%	.	2%	.
O=C(OCc1nc2ccccc2s1)c1ccc(Br)o1	-2%	3%	-5%	80*	-17%	28*
CCn1nnnc1SCC(=O)NCc1ccco1	-9%	8%	3%	-18	25µM*	-3
COc1ccc(NC(=O)c2ccc3c(=O)n(CC4CCCO4)c(=S)[nH]c3c2)c(OC)c1 (configuration not stated)	3%	-5%	-9%	-25	-10%	-4
COc1cccc(/C=C2/NC(=O)N(CC(=O)Nc3ccc(C)cc3)C2=O)c1OCc1cccc(C(=O)O)c1	9%	10%	0%	20	-15%	-4
CC(Cc1ccccc1)NC(=O)NC(C)Cc1ccccc1 (configuration not stated)	1%	-3%	0%	69*	-7%	29*
C/C(=N\NC(=O)c1ccc(O)cc1)c1cccc(NC(=O)c2ccccc2C)c1	1%	-12%	-7%	28*	-32%	25*
Cc1cc(C)n(CCc2nc(-c3cccs3)cs2)n1	-14%	0%	-8%	40*	0%	12
